Results reported in PubChem BioAssay.
Activity calls are given as the source filed them.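 The calls were made as follows, unless noted: active = inhibition of the reporter signal at or above 50%; inactive = inhibition below 50%.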

How the values were obtained:
[1] = inhibitors of TNFa-induced NFkB p65 translocation, primary screen, imaging, HUVEC, MLSMR starter and 10KST1 sets (AID 438;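 active = inhibition above 20% together with a positive visual image hit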;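 also: compound added about 3h40 before a 20 min TNFalpha stimulation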;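 as to inhibition: signal is the nuclear over cytoplasmic p65 intensity ratio per well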); conditions: HUVEC TNFa-induced p65 nuclear translocation; cell count: measured here: nuclei count (cytotoxicity indicator), at 2.08 µM; inhibition: at 2 µM, stronger effect = higher value, 0% TNFa-plus-vehicle, 100% no-TNFa wells
[2] = reduction of polyQ htt aggregates in cells – imaging, exon1htt(103Q)mCFP cells, high-content imaging, primary screen (AID 483;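 active = visual image review flags a hit and inhibition of aggregation exceeds 20%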;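 also: compound exposure lasted 3 days before fixation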;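 as to nuclei count: percent of the per-plate median nuclei count of sample wells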); conditions: exon1htt(103Q)mCFP cell line, aggregate imaging, at 2 µM; inhibition of aggregation: stronger effect = higher value; nuclei count: measured here: cell count, toxicity
[3] = endothelial E-selectin expression blockers – imaging, HUVEC, immunofluorescence, MLSMR starter and 10KST1 sets, primary screen (AID 487;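 active = visually confirmed hit in the image check and inhibition above 20%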;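 as to inhibition: signal is fraction of cell area covered by stained E-selectin grains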;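 as to nuclei count: 100% = median nuclei count of all wells on the same plate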); conditions: HUVEC TNFalpha-induced E-selectin immunofluorescence imaging, at 2 µM; inhibition: stronger effect = higher value; nuclei count: measured here: cell number, toxicity
[4] = biological target: Voltage-gated potassium channel subunit beta-2 (Rattus norvegicus) (UniProt P62483); test: inhibitors of rat Kvbeta2 reductase activity – biochemical, NADPH fluorescence, primary screen (AID 622;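 active = fluorescence slope higher than the sample average by over 3 SD, cut at about -0.22 in these data, passing the limit was not always enough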;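 also: slope of raw intensity against log time taken from 70 to 1610 s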); conditions: recombinant KvBeta, 4-cyanobenzaldehyde reduction, at 10 µM, stronger effect = higher value
[5] = biological target: Voltage-gated potassium channel subunit beta-2 (Rattus norvegicus) (UniProt P62483); test: enhancers of rat Kvbeta2 NADPH turnover – biochemical, NADPH fluorescence, primary screen (AID 623;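 active = NADPH fluorescence slope more negative than the mean of all samples by about 3 SD, 99.7% confidence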;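 also: fluorescence intensity change per second fitted from 20 to 320 s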); conditions: Recombinant KvBeta, NADPH fluorescence decrease slope, 10 min; at 10 µM; stronger effect = lower value
[6] = biological target: Alpha-2C adrenergic receptor (Homo sapiens) (UniProt P18825); test: compounds altering alpha2C-coupled GIRK flux – cell-based, HEK293 alpha2C/GIRK1/2, thallium flux, primary screen (AID 624;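 active = fluorescence slope after compound addition differing from the mean of all screened samples at 99.7% confidence, in either direction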;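 also: slope of fluorescence ratio to pre-addition baseline per second over 15 to 24 s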); conditions: thallium flux BTC fluorescence, at 10 µM, actives lie on both sides
[7] = blockers of RIG-like receptor reporter activation – cell-based, Sendai virus stimulus, luciferase, 10K MLSCN set, TLR/RLR signaling modifier project, primary screen (AID 602276;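 active = inhibition at or above 50% at 10 µM; inactive = inhibition below 50%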;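 also: firefly luciferase from ISG56 promoter only with Renilla not read in this screen; 0% = Sendai virus plus DMSO and 100% = medium plus DMSO without virus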); conditions: HEK293 RL24 IRF3 luciferase reporter, at 10 µM, stronger effect = higher value
[8] = TLR3 IRF3 reporter activation blockers – cell-based, poly I:C stimulus, luciferase, 10K MLSCN set, primary screen (AID 602277); conditions: HEK293-TLR3 RL24 IRF3 luciferase reporter, at 10 µM, stronger effect = higher value

Sequence of Alpha-2C adrenergic receptor (Homo sapiens) (P18825 whole entry, looked up): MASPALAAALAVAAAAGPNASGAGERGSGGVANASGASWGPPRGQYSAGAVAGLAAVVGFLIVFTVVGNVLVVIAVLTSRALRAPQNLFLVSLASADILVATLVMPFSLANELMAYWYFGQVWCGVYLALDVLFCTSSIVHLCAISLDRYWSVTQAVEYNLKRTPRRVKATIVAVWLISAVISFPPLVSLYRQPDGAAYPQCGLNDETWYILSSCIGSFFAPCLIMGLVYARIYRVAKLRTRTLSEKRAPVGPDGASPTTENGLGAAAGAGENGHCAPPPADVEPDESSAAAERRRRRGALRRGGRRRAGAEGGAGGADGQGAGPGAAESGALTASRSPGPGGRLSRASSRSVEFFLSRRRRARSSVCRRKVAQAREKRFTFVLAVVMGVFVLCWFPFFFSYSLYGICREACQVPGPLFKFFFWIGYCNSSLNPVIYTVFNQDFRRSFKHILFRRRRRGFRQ
Sequence of Voltage-gated potassium channel subunit beta-2 (Rattus norvegicus) (P62483 whole entry, looked up): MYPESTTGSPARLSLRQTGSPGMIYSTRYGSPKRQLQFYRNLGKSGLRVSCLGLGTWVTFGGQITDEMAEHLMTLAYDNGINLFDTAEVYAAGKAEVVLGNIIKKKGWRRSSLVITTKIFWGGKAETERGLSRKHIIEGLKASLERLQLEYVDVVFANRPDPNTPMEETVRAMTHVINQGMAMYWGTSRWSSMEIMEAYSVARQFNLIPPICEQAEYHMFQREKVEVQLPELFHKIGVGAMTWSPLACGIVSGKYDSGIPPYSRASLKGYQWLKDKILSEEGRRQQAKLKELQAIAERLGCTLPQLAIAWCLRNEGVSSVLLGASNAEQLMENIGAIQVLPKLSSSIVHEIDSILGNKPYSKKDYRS

Structure (SMILES) | cell count [1] | inhibition [1] | inhibition of aggregation [2] | nuclei count [2] [%] | inhibition [3] | nuclei count [3] [%] | fluorescence slope [4] | NADPH fluorescence slope [5] | slope [6] | inhibition [7] | inhibition [8]
CNC(=O)c1ccsc1NC(=O)c1ccccc1 | 512 | 4.7% (inactive) | 12.3% (inactive) | 91.6 | 7.3% (inactive) | 88.8 | -0.413 (inactive) | -1.9e-05 (inactive) | 0.00587 (inactive) | -11.3% (inactive) | -28.3% (inactive)
CCOc1ccc(C(C)=O)cc1COc1ccc(-n2cnnn2)cc1 | 407 | -8.7% (inactive) | 18.3% (inactive) | 80.8 | 25.1% (inactive) | 132 | -0.617 (inactive) | -6.6e-05 (inactive) | 0.00398 (inactive) | 1.13% (inactive) | -2.41% (inactive)
Cc1cc(C)cc(N2C(=O)CC(N3CCOCC3)C2=O)c1 (stereo not drawn) | 459 | 3% (inactive) | -4.9% (inactive) | 105 | 38.6% (inactive) | 98.8 | -0.355 (inactive) | 3e-05 (inactive) | 0.00693 (inactive) | 13.8% (inactive) | 32.5% (inactive)
COCC(=O)N(C)c1nnc(-c2ccccn2)s1 | 433 | 1.4% (inactive) | 16.5% (inactive) | 84.4 | -12.1% (inactive) | 107 | -0.167 (inactive) | -1.3e-05 (inactive) | 0.0059 (inactive) | -7.53% (inactive) | -17.6% (inactive)
CN(Cc1ccccc1)S(=O)(=O)c1ccc(S(=O)(=O)N2CCN(CCC#N)CC2)cc1 | 687 | -6.9% (inactive) | -13.6% (inactive) | 111 | -50.4% (inactive) | 125 | -0.626 (inactive) | -2.8e-05 (inactive) | 0.00717 (inactive) | -12% (inactive) | 11.4% (inactive)
CCOC(=O)C1CCCN(CCC(C)c2ccccc2)C1 (stereo not drawn) | 469 | -2.7% (inactive) | 2.6% (inactive) | 92.9 | 25% (inactive) | 76.3 | -0.612 (inactive) | -4.1e-05 (inactive) | 0.00315 (inactive) | 14.2% (inactive) | 29.6% (inactive)
COc1cccc(NC(=O)COC(=O)c2ccco2)c1 | 393 | -4% (inactive) | -17.7% (inactive) | 92.3 | -0.6% (inactive) | 122 | -0.47 (inactive) | 7.3e-06 (inactive) | 0.00724 (inactive) | 13.4% (inactive) | 20.6% (inactive)
CC(C)C[C@H](NC(=O)Nc1cccc(C(F)(F)F)c1)C(=O)O | 393 | -9.8% (inactive) | 9.1% (inactive) | 70.6 | -25.5% (inactive) | 97.8 | -0.493 (inactive) | 4.1e-05 (inactive) | 0.00499 (inactive) | -1.3% (inactive) | 6.75% (inactive)
COc1cccc(C(=O)CN2CCC(NC(=O)NC3CCCCC3)CC2)c1 | 513 | -25.5% (inactive) | 10.5% (inactive) | 51.6 | -26.9% (inactive) | 114 | -0.393 (inactive) | -3.8e-05 (inactive) | 0.00349 (inactive) | 7.64% (inactive) | -12.8% (inactive)
COc1cccc(OC)c1OCCCSc1nc(C)cc(=O)[nH]1 | 402 | -1.6% (inactive) | 1.1% (inactive) | 108 | 24.3% (inactive) | 97.1 | -0.422 (inactive) | -2.1e-05 (inactive) | 0.00519 (inactive) | -9.76% (inactive) | -3.85% (inactive)
COc1ccccc1OCC(=O)NCC1CCCCC1 | 394 | -28.2% (inactive) | 5.6% (inactive) | 108 | 28.4% (inactive) | 102 | -0.413 (inactive) | -2.9e-05 (inactive) | 0.00305 (inactive) | -1.17% (inactive) | -7.1% (inactive)
CCN(CCCNC(=O)C1CCN(S(=O)(=O)c2cccc3nonc23)CC1)Cc1ccccc1 | 297 | 16.9% (inactive) | 14.3% (inactive) | 92.7 | -72.5% (inactive) | 110 | -0.43 (inactive) | -4.9e-05 (inactive) | 0.00388 (inactive) | 13.3% (inactive) | 29.8% (inactive)
Cn1c(=O)c2c(nc(SCCCC#N)n2Cc2ccccc2F)n(C)c1=O | 601 | 4.5% (inactive) | -13.6% (inactive) | 109 | -51% (inactive) | 119 | -0.416 (inactive) | -2.8e-05 (inactive) | 0.00541 (inactive) | 12.9% (inactive) | 36.5% (inactive)
CC1CN(S(=O)(=O)c2ccc(Cl)c(C(F)(F)F)c2)CC(C)O1 (stereo not drawn) | 390 | 6.1% (inactive) | -1.4% (inactive) | 105 | 0.5% (inactive) | 110 | -0.31 (inactive) | -4e-05 (inactive) | 0.0059 (inactive) | 7.15% (inactive) | 0.275% (inactive)
Cc1nc2ccccn2c1/C(O)=C1\C(=O)C(=O)N(CCCN(C)C)C1c1ccc(F)cc1 (stereo not drawn) | 507 | 21.6% (inactive) | -28.8% (inactive) | 92.5 | -54.5% (inactive) | 122 | -0.566 (inactive) | 1.9e-05 (inactive) | 0.00687 (inactive) | 6.26% (inactive) | 3.28% (inactive)
Cc1cc(NC(=O)COc2cccc(Oc3ccccc3)c2)no1 | 327 | -0.9% (inactive) | -11.4% (inactive) | 80.8 | -61% (inactive) | 106 | -0.375 (inactive) | -7.6e-05 (inactive) | 0.0048 (inactive) | 10.8% (inactive) | 30.5% (inactive)
CN(C)c1ccc(/C(=N\O)c2ccccc2)cc1 | 429 | 1.2% (inactive) | -6.9% (inactive) | 93.6 | 25.3% (inactive) | 103 | -0.465 (inactive) | 1.6e-05 (inactive) | 0.00326 (inactive) | -24.9% (inactive) | -21.7% (inactive)
Cc1ccc(Cl)cc1N1CCN(C(=O)CN2C(=O)c3cccc4cccc2c34)CC1 | 771 | -7.2% (inactive) | -2.2% (inactive) | 89.4 | -11.6% (inactive) | 101 | -0.341 (inactive) | 4.7e-06 (inactive) | 0.0104 (active) | 9.95% (inactive) | 8.22% (inactive)
COc1ccc(-c2cc(C(F)(F)F)n3ncc(C(=O)NCC4CCCO4)c3n2)cc1 (stereo not drawn) | 669 | 6.7% (inactive) | -1% (inactive) | 67.5 | 57.7% (inactive) | 95.2 | -0.00373 (active) | 2e-06 (inactive) | 0.00552 (inactive) | 13.6% (inactive) | 25.3% (inactive)
Nn1c(SCC(=O)NC2CCCCC2)nnc1-c1ccc(Cl)cc1 | 376 | 0.7% (inactive) | -1.9% (inactive) | 106 | -114% (inactive) | 108 | -0.472 (inactive) | 6.9e-06 (inactive) | 0.00502 (inactive) | 14.6% (inactive) | 19% (inactive)
Cc1cc(Cl)ccc1OCC(=O)Nn1c(C)ccc1C | 480 | -4.9% (inactive) | -6.4% (inactive) | 94.5 | -16.2% (inactive) | 136 | -0.525 (inactive) | -3.9e-05 (inactive) | 0.00483 (inactive) | 11.6% (inactive) | 15.5% (inactive)
O=C(CC(=O)c1cc(Cl)ccc1O)c1ccccc1 | 435 | 3.8% (inactive) | -1.9% (inactive) | 99.3 | -68.1% (inactive) | 126 | -0.41 (inactive) | 2.8e-05 (inactive) | 0.00798 (inactive) | -30.5% (inactive) | -67.7% (inactive)
O=C(O)c1cccc(NC(=O)C23CC4CC(C2)CC(n2cnc(Cl)n2)(C4)C3)c1 | 571 | -24.4% (inactive) | -15.8% (inactive) | 108 | -14.3% (inactive) | 115 | -0.506 (inactive) | -1.2e-05 (inactive) | 0.00606 (inactive) | 9.34% (inactive) | 17.3% (inactive)
Cc1cc(C)nc(NC(=O)c2c(-c3c(Cl)cccc3Cl)noc2C)n1 | 648 | 2% (inactive) | 3.9% (inactive) | 95.5 | -7.8% (inactive) | 109 | -0.435 (inactive) | 7.7e-06 (inactive) | 0.00547 (inactive) | -2.48% (inactive) | 7.12% (inactive)
Cc1nc2ccc(N3C(=O)CCC3=O)cc2[nH]1 | 282 | -8% (inactive) | 9.2% (inactive) | 92.3 | -42.2% (inactive) | 113 | -0.553 (inactive) | 5.4e-06 (inactive) | 0.00593 (inactive) | 6.8% (inactive) | 15.6% (inactive)
O=C(NCc1ccc2c(c1)OCO2)C1CCCN(S(=O)(=O)c2cccnc2)C1 (stereo not drawn) | 584 | 7.6% (inactive) | -1.4% (inactive) | 96.3 | -65.3% (inactive) | 119 | -0.575 (inactive) | -2.7e-05 (inactive) | 0.00636 (inactive) | 8.73% (inactive) | 23.4% (inactive)
COC(=O)c1ccc2c(c1)C(=O)N(C1CCCCC1)C2=O | 338 | 2.1% (inactive) | -2.4% (inactive) | 107 | -9.6% (inactive) | 96.9 | -0.443 (inactive) | -3.4e-05 (inactive) | 0.00524 (inactive) | 14.7% (inactive) | 13.8% (inactive)
COc1ccc(C(=O)c2ccc(OC)c(N)c2)cc1N | 298 | -11.7% (inactive) | -64.9% (inactive) | 3.2 | -187% (inactive) | 111 | -0.465 (inactive) | -7.4e-05 (inactive) | 0.00541 (inactive) | 35% (inactive) | 27.2% (inactive)
